This passage reports activity change (PNC), negative = inhibition results from PubChem BioAssay AID2417 (National Center for Advancing Translational Sciences (NCATS), 2010).

Molecules are shown by their SMILES. About 4,300 (3.1%) of roughly 140,000 compounds were called active. About 21% were inconclusive and are not listed.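 Rule for the calls: active = readout at or below -70, meaning at least 70% loss of cells showing the perinucleolar compartment, a nuclear body marking cancer cells; inconclusive = readout between -30 and a set limit; inactive = the rest.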 The list comes from a sample in which actives are over-represented; it also holds similar structures and randomly drawn compounds.

This experiment is described as follows: High Content Assay for Compounds that inhibit the Assembly of the Perinucleolar Compartment.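 Note: plate controls were DMSO wells for no effect and camptothecin positive control wells for full effect.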 As to conditions: PC3M PTB-GFP, PNC prevalence imaging, 16 h; at 10 µM; stronger effect = lower value. The procedure, abridged: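 Compounds are pinned in duplicate onto adhered PC3M cells stably expressing GFP-tagged PTB and incubated 16 h at 37 C. Cells are then fixed, nuclei stained with Hoechst, and PNC-positive cells counted.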
`CCCCOc1ccc(C(=O)NN2CCN(C)CC2)cc1`: the activity change (PNC), negative = inhibition is 15.4% (inactive).

As to `c1ccc2cc(OCCN3CCCC3)ccc2c1`, the activity change (PNC), negative = inhibition was -15.5% (inactive).

On to `COc1ccc(-n2c(C)cc(C(=O)COC(=O)c3cc(OC)c(OC)cc3NC(=O)c3cccs3)c2C)cc1`, for which the activity change (PNC), negative = inhibition is 173% (inactive).

Turning to `Cc1ccc(-c2csc(NNC(=O)c3ccccc3)n2)cc1`, the activity change (PNC), negative = inhibition was -13.8% (inactive).

Turning to `COc1ccc(-n2nnnc2-c2nc3ccccc3s2)cc1`, the activity change (PNC), negative = inhibition is -8.45% (inactive).

Turning to `CCNc1nc(NC(C)C)nc(N2CC(=O)N(CC(=O)OCC)C2=N)n1`, the activity change (PNC), negative = inhibition is 3.87% (inactive).

Turning to `Cc1ccc(/C=N/NC(=O)COc2ccccc2-c2ccccc2)cc1`, the activity change (PNC), negative = inhibition was -125% (active).

For the compound `C=CCNC(=S)NNC(=O)c1ccc(Br)o1`, the activity change (PNC), negative = inhibition was -23.4% (inactive).

Consider `Cc1ccc(SCC(=O)Nc2ccc3c(c2)OCCO3)cc1`, for which the activity change (PNC), negative = inhibition is 36.7% (inactive).

Regarding `O=C(Oc1cccc(N2C(=O)C3C4c5ccccc5C(c5ccccc54)C3C2=O)c1)c1ccco1` (stereo not given), the activity change (PNC), negative = inhibition was -97.3% (active).

As to `Cc1cc(C)cc(OCC(=O)Nc2nc3ccc([N+](=O)[O-])cc3s2)c1`, the activity change (PNC), negative = inhibition is 84.2% (inactive).

With `C=CCNCCCCOc1ccccc1`, the activity change (PNC), negative = inhibition was -6.05% (inactive).

On to `CCOc1ccc(C(=O)Nc2nccs2)cc1[N+](=O)[O-]`, for which the activity change (PNC), negative = inhibition was 8% (inactive).

On to `CCCCC(=O)Nc1ccc(C(=O)Nc2cc(C(F)(F)F)ccc2Cl)cc1`, for which the activity change (PNC), negative = inhibition was 22.8% (inactive).

Regarding `Cc1cc(C)nc(SC2CCCCC2NS(=O)(=O)c2ccc(Cl)cc2)n1` (stereo not given), the activity change (PNC), negative = inhibition is -107% (active).

For the compound `CCCNC(=O)c1ccccc1NC(=O)CSCc1ccc(OC)cc1`, the activity change (PNC), negative = inhibition was -26.5% (inactive).

`O=C(c1cc(Cl)cc(Cl)c1)N1CCC(=O)N(C(COCc2ccccc2)Cc2ccccc2)CC1` (stereo not given): the activity change (PNC), negative = inhibition was 27.5% (inactive).

For `CC(=O)N/C(=C/c1ccc(Cl)cc1)C(=O)NCCc1c[nH]c2ccccc12`, the activity change (PNC), negative = inhibition was 19.3% (inactive).

With `CCOC(=O)c1nn(-c2ccccc2F)c2nc(Nc3ccccc3)cc(=O)n12`, the activity change (PNC), negative = inhibition was -91% (active).

Consider `O=C(NC1CCC(O)CC1)c1ccc(S(=O)(=O)NCc2ccco2)cc1` (stereo not given), for which the activity change (PNC), negative = inhibition was -13.5% (inactive).

Take `O=C(CC1NCCNC1=O)Nc1cc(Cl)cc(Cl)c1` (stereo not given): the activity change (PNC), negative = inhibition was 29.9% (inactive).

For `Cc1ccc(C(=O)c2c(NC(=O)c3ccncc3)sc3c2CCCC3)cc1`, the activity change (PNC), negative = inhibition is -86.2% (active).

`O=c1c2sccc2nc(SCc2cc(=O)n3ccccc3n2)n1-c1ccc(Br)cc1`: the activity change (PNC), negative = inhibition was 0.678% (inactive).

For the compound `COC(=O)NNC(=O)C1CCC(C)CC1` (stereo not given), the activity change (PNC), negative = inhibition is 21.6% (inactive).

Consider `COc1ccc(NC(=O)c2ccc(OC)cc2)cc1`, for which the activity change (PNC), negative = inhibition is 29.1% (inactive).
